In the supplement of paper PMC9950053:
Where a name gives a salt, the structure may show the parent alone.

system: Danio rerio larvae (5 dpf); experiment: combined upward orientation toward moving lines (periods 7-14) minus DMSO control (percentage points); higher = more orientation with moving lines than DMSO larvae; settings: 10 µM; exposure time: 3 h pre-incubation + 3 h imaging
Method: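 Wild-type 5 dpf zebrafish larvae (n=48 per drug, 96-well plates, 28.5 °C) were exposed to Tocris FDA-approved library compounds at 10 µM (0.1% DMSO) for 3 h before and 3 h during imaging. Images were taken every 6 s during visual (moving coloured lines) and acoustic stimuli, and larvae were tracked with the DeepLabCut-based Z-LaP Tracker. Each behavioural measure is the treated-group mean minus the DMSO vehicle control mean (n=844), in percentage points. This mapping covers compounds with 4-character plate codes.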

| Structure (SMILES) | combined upward orientation toward moving lines |
| --- | --- |
| Cc1ccc(O)c([C@H](CCN(C(C)C)C(C)C)c2ccccc2)c1 [Tolterodine L-tartrate] | 0.814 |
| O=c1[nH]c(=O)n([C@H]2C[C@H](O)[C@@H](CO)O2)cc1C(F)(F)F [Trifluorothymidine] | -3.41 |
| CC(CCc1ccc(O)cc1)NCCc1ccc(O)c(O)c1 (stereo not given) [Dobutamine hydrochloride] | 0.917 |
| CCOc1cc(CC(=O)N[C@@H](CC(C)C)c2ccccc2N2CCCCC2)ccc1C(=O)O [Repaglinide] | -4.89 |
| COc1ccc(Cl)cc1C(=O)NCCc1ccc(S(=O)(=O)NC(=O)NC2CCCCC2)cc1 [Glibenclamide] | -10.9 |
| Cc1cn([C@H]2C=C[C@@H](CO)O2)c(=O)[nH]c1=O [Stavudine] | -0.971 |
| CCC(=O)O[C@]1(C(=O)SCF)[C@H](C)C[C@H]2[C@@H]3C[C@H](F)C4=CC(=O)C=C[C@]4(C)[C@@]3(F)[C@@H](O)C[C@@]21C [Fluticasone propionate] | -9.35 |
| CNC(=O)c1ccccc1Sc1ccc2c(/C=C/c3ccccn3)n[nH]c2c1 [Axitinib] | 4.21 |
| Cc1cccc(C)c1OCC(C)N (stereo not given) [Mexiletine hydrochloride] | -1.93 |
| CC(C)CN(C[C@@H](O)[C@H](Cc1ccccc1)NC(=O)O[C@H]1CO[C@H]2OCC[C@H]21)S(=O)(=O)c1ccc(N)cc1 [Darunavir] | 0.247 |
| CCOC(=O)N1CCC(=C2c3ccc(Cl)cc3CCc3cccnc32)CC1 [Loratidine] | -3.52 |
| Clc1ccc(COC(Cn2ccnc2)c2ccc(Cl)cc2Cl)c(Cl)c1 (stereo not given) [Miconazole nitrate] | -3.31 |
| CCCCCOC(=O)Nc1nc(=O)n([C@@H]2O[C@H](C)[C@@H](O)[C@H]2O)cc1F [Capecitabine] | -0.314 |
| O=C(NCC1CCCCN1)c1cc(OCC(F)(F)F)ccc1OCC(F)(F)F (stereo not given) [Flecainide acetate] | -3.7 |
| CN1CC(=O)N2[C@H](c3ccc4c(c3)OCO4)c3[nH]c4ccccc4c3C[C@@H]2C1=O [Tadalafil] | -7.35 |
| C[C@H]1C[C@@H]2[C@H]([C@@H](O)C[C@@]3(C)[C@H]2CC[C@]3(O)C(=O)CO)[C@@]2(C)C=CC(=O)C=C12 [Methylprednisolone] | -7.43 |
| CCOC(=O)C1=C(COCCN)NC(C)=C(C(=O)OC)C1c1ccccc1Cl (stereo not given) [Amlodipine besylate] | 0.386 |
| CN1CCC[C@@H]1CCO[C@](C)(c1ccccc1)c1ccc(Cl)cc1 [Clemastine fumarate] | 4.64 |
| COc1cc2ncnc(Nc3ccc(F)c(Cl)c3)c2cc1OCCCN1CCOCC1 [Iressa] | -7.88 |
| CC(C)c1nc(N(C)S(C)(=O)=O)nc(-c2ccc(F)cc2)c1/C=C/[C@@H](O)C[C@@H](O)CC(=O)O [Rosuvastatin calcium] | 4.67 |

| Structure (SMILES) | combined upward orientation toward moving lines |
| --- | --- |
| COc1ccc([C@@H]2Sc3ccccc3N(CCN(C)C)C(=O)[C@@H]2OC(C)=O)cc1 [Diltiazem hydrochloride] | -1.58 |
| COC(c1ccccc1)(c1ccccc1)[C@H](Oc1nc(C)cc(C)n1)C(=O)O [Ambrisentan] | -0.152 |
| Nc1ncn([C@@H]2O[C@H](CO)[C@@H](O)[C@H]2O)c(=O)n1 [5-Azacytidine] | 2.4 |
| CC(C)[C@H]1CC[C@H](C(=O)N[C@H](Cc2ccccc2)C(=O)O)CC1 [Nateglinide] | -0.86 |
| Cn1cnc([N+](=O)[O-])c1Sc1ncnc2[nH]cnc12 [Azathioprine] | 0.321 |
| Nc1nc(F)nc2c1ncn2[C@@H]1O[C@H](CO)[C@@H](O)[C@@H]1O [Fludarabine] | -6.81 |
| Cc1nc(Nc2ncc(C(=O)Nc3c(C)cccc3Cl)s2)cc(N2CCN(CCO)CC2)n1 [Dasatinib] | -11 |
| O=C(O)c1cc(/N=N/c2ccc(S(=O)(=O)Nc3ccccn3)cc2)ccc1O [Sulfasalazine] | -3.42 |
| COCCCOc1cc(C[C@@H](C[C@H](N)[C@@H](O)C[C@H](C(=O)NCC(C)(C)C(N)=O)C(C)C)C(C)C)ccc1OC [Aliskiren hemifumarate] | -2.45 |
| CN1CC[C@@H](NC(=O)Nc2ccc(C#N)cc2)C[C@@H]1c1nc2ccccc2[nH]1 | 4.61 |
| CN(C)CCc1c[nH]c2ccc(Cn3cncn3)cc12 [Rizatriptan benzoate] | -1.53 |
| COc1ccc(-c2ccc3cc(C(=O)O)ccc3c2)cc1C12CC3CC(CC(C3)C1)C2 [Adapalene] | -8.09 |
| O=C1CCc2cc(OCCCCc3nnnn3C3CCCCC3)ccc2N1 [Cilostazol] | -4.64 |
| O=C(Nc1c(Cl)cncc1Cl)c1ccc(OC(F)F)c(OCC2CC2)c1 [Roflumilast] | -2.52 |
| O=C(O[C@@H]1C[C@@H]2C[C@H]3C[C@H](C1)N2CC3=O)c1c[nH]c2ccccc12 [Dolasetron mesylate] | -0.866 |
| Cc1ccsc1C(=CCCN1CCC[C@@H](C(=O)O)C1)c1sccc1C [Tiagabine hydrochloride] | 13.4 |
| CO[C@H]1/C=C/O[C@@]2(C)Oc3c(C)c(O)c4c(O)c(c5c(nc6cc(C)ccn65)c4c3C2=O)NC(=O)/C(C)=C\C=C\[C@H](C)[C@H](O)[C@@H](C)[C@@H](O)[C@@H](C)[C@H](OC(C)=O)[C@@H]1C [Rifaximin] | -3.95 |
| COc1cc2nc(N3CCN(C(=O)c4ccco4)CC3)nc(N)c2cc1OC [Prazosin hydrochloride] | -10.6 |
| CN(CCOc1ccc(CC2SC(=O)NC2=O)cc1)c1ccccn1 (stereo not given) [Rosiglitazone] | -10.5 |
| CC#C[C@]1(O)CC[C@H]2[C@@H]3CCC4=CC(=O)CCC4=C3[C@@H](c3ccc(N(C)C)cc3)C[C@@]21C [Mifepristone] | 2.94 |
